Only some compounds are listed: those with a hit (about 2.6% of all), similar ones and a draw of the others.
GLP1R cytotox = cytotoxicity in counter-screen for GLP-1R inverse agonists; 0.13% of 410,000 active; AID 624418; Potency, µM (series often up to 38.3 µM), inactives show top-dose activity change, negative = inhibition, most hits filed as inhibitors; HEK293 cAMP-luciferase reporter cells, luminescence, 24 h;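 note: loss of luciferase light is scored as toxicity; % is set by controls: 0 for no effect and ±100 for the full control effect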
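Here, cytotoxicity is scored as loss of luminescence. The MLSMR collection was tested on cells seeded in medium containing 10% Nu serum, with a 24 hr compound exposure preceded by 12 hours of culture.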
GLP1R ag = GLP-1 receptor (human) agonism | P43220 | 0.007% of 380,000 active | AID 624172 | HEK293 GLP-1R CRE-luciferase, luminescence, 4-6 h; cells express a hypersensitive GLP-1R form | Potency, µM (top dose mostly 45.6 µM), inactives show top-dose activation, most hits filed as activators; note: % of control where 0% means no effect
Target sequence (P43220 whole entry, looked up): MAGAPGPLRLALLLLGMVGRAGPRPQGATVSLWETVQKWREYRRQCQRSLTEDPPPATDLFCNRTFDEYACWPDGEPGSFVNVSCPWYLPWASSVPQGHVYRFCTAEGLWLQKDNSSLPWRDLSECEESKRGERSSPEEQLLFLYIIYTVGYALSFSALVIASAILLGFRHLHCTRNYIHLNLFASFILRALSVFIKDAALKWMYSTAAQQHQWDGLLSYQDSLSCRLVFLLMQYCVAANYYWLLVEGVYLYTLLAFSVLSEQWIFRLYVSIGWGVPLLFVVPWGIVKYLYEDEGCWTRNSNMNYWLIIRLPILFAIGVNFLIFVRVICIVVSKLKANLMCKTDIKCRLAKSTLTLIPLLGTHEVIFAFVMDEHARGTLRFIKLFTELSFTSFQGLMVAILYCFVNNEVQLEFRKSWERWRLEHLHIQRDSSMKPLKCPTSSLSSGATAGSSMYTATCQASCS
GLP-1R inv ag = GLP-1 receptor (human) inverse agonism; HEK293 GLP-1R CRE-luciferase, luminescence, 24 h; GLP-1R form is constitutively active; P43220; Potency, µM (top dose mostly 38.3 µM), inactives show top-dose activity change, negative = inhibition, usual class: inhibitors; 1.6% of 410,000 active; note: % is set by controls: 0 for no effect and ±100 for the full control effect; nearly all actives have a fitted effect of over 55% in size
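Inverse agonism was detected as reduced cAMP-driven luciferase luminescence after 24 h compound treatment. The cells were HEK293 clones expressing constitutively active human GLP-1R with the reporter. Reporter-only and GPR119 cell lines served as counterscreen controls.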
BRCA1 expr up = increases BRCA1 expression; MCF7-BRCA1-FFLuc reporter, luminescence, 48 h; response scale: scaled: vehicle 0%, 10 µM genistein 100%; Potency, µM (doses to about 46.1 µM), without a hit: top-dose activation, most hits filed as activators; 1.1% of 380,000 active; note: nearly all actives have a fitted effect of over 80% in size
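MCF7-BRCA1-FFLuc cells, 2000/well in phenol-red-free MEM, attached 2 h then treated 48 h at 37 C. Luciferase luminescence read 15 min after reagent; normalized to genistein maximum activation (10microM) and DMSO, concentration-response fitted.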
An asterisk follows results filed as active. Calls come from the whole dose curve; as a rule, active = well fitted curve in the direction sought with a large enough effect; inconclusive = small, poorly fitted or top-dose-only effect, or another doubt; inactive = no such curve, though single readings can be large; an effect the other way counts as inactive or inconclusive. Potency is the fitted concentration of half-maximal effect.

COc1cc(Cl)ccc1OCc1cc(C(=O)N(C)Cc2nnc(C)o2)no1 was read as GLP1R cytotox 13%, GLP1R ag 1%, GLP-1R inv ag 17% and BRCA1 expr up 69%.
Screening CC(=NNC(N)=S)c1ccc2cc3c(cc2c1)OCO3 returned GLP1R cytotox inconclusive, GLP1R ag 18%, GLP-1R inv ag 2.8µM* and BRCA1 expr up inconclusive.
For O=C(C1CCN(Cc2nc(-c3ccc(Cl)cc3)no2)CC1)N1CCOCC1 the results were GLP1R cytotox 3%, GLP1R ag 6%, GLP-1R inv ag -13% and BRCA1 expr up -31%.
O=C1/C(=C/c2cccs2)N=C(c2cccs2)N1Nc1ccccc1 was read as GLP1R cytotox -10%, GLP1R ag 5%, GLP-1R inv ag 10µM* and BRCA1 expr up 4%.
`O=C(Nc1ccccc1C(=O)O)c1ccc(NC(=O)C2CC2)cc1` gave GLP1R cytotox -8%, GLP1R ag -10%, GLP-1R inv ag -3% and BRCA1 expr up 14%.
For COc1cc(/C=C/C(=O)O[C@H]2CC[C@]34C[C@]35CC[C@]3(C)[C@@H]([C@H](C)CCC=C(C)C)CC[C@@]3(C)C5CCC4C2(C)C)ccc1O (stereo partly drawn) the results were GLP1R ag -4%.
Screening Cc1ccccc1NC1=C/C(=N\S(=O)(=O)c2ccc(C(=O)O)cc2)c2ccccc2C1=O returned GLP1R cytotox inconclusive, GLP1R ag -2%, GLP-1R inv ag 8.9µM* and BRCA1 expr up -99%.
`CCCCOc1cccc(C(=O)N(Cc2ccccc2)C2CCS(=O)(=O)C2)c1` (stereo not drawn) gave GLP1R cytotox 6%, GLP1R ag 13%, GLP-1R inv ag -21% and BRCA1 expr up -9%.
For CC(C)CC(=O)NC(NC(=S)Nc1cccc2cccnc12)C(Cl)(Cl)Cl (stereo not drawn) the results were GLP1R cytotox -17%, GLP1R ag -19%, GLP-1R inv ag 7.9µM* and BRCA1 expr up -45%.
For CCc1ccc(CN2CCC(Oc3ccc(C(=O)N4CCCC4)cc3)CC2)cc1 the results were GLP1R cytotox inconclusive, GLP1R ag -8%, GLP-1R inv ag 7.9µM* and BRCA1 expr up -46%.
`CC(C)(C)OC(=O)N(CCc1ccccc1)Cc1ccccc1OCc1cccc(NC(=O)C2CCC2)c1` gave GLP1R cytotox -5%, GLP1R ag 1%, GLP-1R inv ag 8.9µM* and BRCA1 expr up -19%.
`CCC(=O)Nc1ccc(NC(=O)c2cccc(OC)c2)nc1` gave GLP1R cytotox -11%, GLP1R ag 6%, GLP-1R inv ag -5% and BRCA1 expr up 11µM*.
Screening CCOc1ccc(NC(=O)CN(C)C(=O)c2ccc(C)o2)cc1OCC returned GLP1R cytotox -1%, GLP1R ag 1%, GLP-1R inv ag 21% and BRCA1 expr up -11%.
`Cn1c(Cl)cnc1C1CC(=O)c2cc(Cl)ccc2O1` (stereo not drawn) gave GLP1R cytotox 7.9µM*, GLP1R ag -4%, GLP-1R inv ag 3.5µM* and BRCA1 expr up -82%.
Cc1cccc(C(=O)Nc2ccc(C(=O)OCc3cc(=O)n4nc(CC(C)C)sc4n3)cc2)c1 was read as GLP1R cytotox 12% and GLP-1R inv ag 11%.
`CCN1C/C(=C\c2cccc([N+](=O)[O-])c2)C(=O)/C(=C/c2cccc([N+](=O)[O-])c2)C1` gave GLP1R cytotox 5µM*, GLP1R ag -17%, GLP-1R inv ag inconclusive and BRCA1 expr up -86%.
Screening O=C1NC(=O)C2(CCc3ccccc32)N1 (stereo not drawn) returned GLP1R cytotox -9%, GLP1R ag -3%, GLP-1R inv ag 2% and BRCA1 expr up 10%.
For O=C(NCCc1cccs1)c1ccc(Cl)c(Cl)c1 the results were GLP1R cytotox 2%, GLP1R ag 12%, GLP-1R inv ag inconclusive and BRCA1 expr up 4µM*.
`c1ccc(CN2CCN(c3nc(-c4ccccn4)nc4ccccc34)CC2)cc1` gave GLP1R cytotox -8%, GLP1R ag -1%, GLP-1R inv ag 1% and BRCA1 expr up 0%.
O=C(CSc1nc(N2CCCCC2)nc(N2CCCCC2)n1)N1CCN(c2ccccc2)CC1 was read as GLP1R cytotox -21%, GLP1R ag 0%, GLP-1R inv ag 2.8µM* and BRCA1 expr up -71%.
`O=C(O)c1ccc(Oc2ccc(S(=O)(=O)c3ccc(C(=O)O)c(C(=O)O)c3)cc2)cc1` gave GLP1R cytotox 9%, GLP1R ag -7%, GLP-1R inv ag -9% and BRCA1 expr up 2%.
For Cn1c(Sc2ccccc2Cl)c(C=O)c2ccccc21 the results were GLP1R cytotox -13%, GLP1R ag 10%, GLP-1R inv ag inconclusive and BRCA1 expr up -20%.
For COc1ccc(C2NCCc3c2[nH]c2ccccc32)cc1CN1CCc2cc(OC)c(OC)cc2C1C (stereo not drawn) the results were GLP1R cytotox inconclusive, GLP1R ag 10%, GLP-1R inv ag 8.9µM* and BRCA1 expr up -43%.
Cc1ccccc1C(=O)NC(=S)Nc1sc2c(c1C#N)CCC(C)C2 (stereo not drawn) was read as GLP1R cytotox -15%, GLP1R ag -4%, GLP-1R inv ag 27% and BRCA1 expr up 7%.
For CSCCC(NS(=O)(=O)c1ccc2c(c1)oc(=O)n2C)C(=O)N1CCN(c2cc(Cl)ccc2C)CC1 (stereo not drawn) the results were GLP1R cytotox -9% and GLP-1R inv ag inconclusive.
COc1ccc(CCNc2ncnc3cc(OC)c(OC)cc23)cc1OC was read as GLP1R cytotox -10%, GLP1R ag 12%, GLP-1R inv ag 54% and BRCA1 expr up -36%.
Screening Cc1ccc2nc(-c3cc(-c4ccccc4)no3)cn2c1 returned GLP1R cytotox 9%, GLP1R ag 5%, GLP-1R inv ag 4µM* and BRCA1 expr up inconclusive.
For Cc1cccc(NC(=O)C2CCCN(S(=O)(=O)c3cnc[nH]3)C2)c1C (stereo not drawn) the results were GLP1R cytotox 0% and GLP-1R inv ag 4%.
For CCCn1nc(NS(=O)(=O)c2cccc3nonc23)c2cc3cc(C)ccc3nc21 the results were GLP1R cytotox -3%, GLP1R ag 13%, GLP-1R inv ag 12% and BRCA1 expr up 47%.
`O=C(NC(=S)Nc1ccc(N2CCCCC2)c(Cl)c1)c1cccs1` gave GLP1R cytotox 2.8µM*, GLP1R ag -4%, GLP-1R inv ag 0% and BRCA1 expr up -10%.
`O=C(NC(=S)Nc1ccccc1)c1cccs1` gave GLP1R cytotox inconclusive, GLP1R ag 12%, GLP-1R inv ag -28% and BRCA1 expr up 5.6µM*.
For Cc1c(C(=O)N(Cc2ccccc2F)C2CCS(=O)(=O)C2)oc2ccccc12 (stereo not drawn) the results were GLP1R cytotox -4% and GLP-1R inv ag -12%.
For Cc1nn(C)cc1CN1CCCC(C(=O)c2ccc(-c3ccccc3)cc2)C1 (stereo not drawn) the results were GLP1R cytotox 6%, GLP1R ag 10%, GLP-1R inv ag inconclusive and BRCA1 expr up -30%.
COc1cccc(CNC(=O)C2CCCN(c3nn4cc(-c5ccc(C)cc5)nc4s3)C2)c1 (stereo not drawn) was read as GLP1R cytotox -12% and GLP-1R inv ag -11%.
`Cc1ccc(NC(=O)c2ccc(OC(=O)COc3cccc(Cl)c3)cc2)cc1` gave GLP1R cytotox 7%, GLP1R ag -21%, GLP-1R inv ag 11% and BRCA1 expr up 3.5µM*.
Screening O=C(NCCCN1CCCC1)c1ccc(CSCc2cccc(Cl)c2)o1 returned GLP1R cytotox -13%, GLP1R ag 6%, GLP-1R inv ag inconclusive and BRCA1 expr up -24%.

Source: PubChem (National Center for Advancing Translational Sciences (NCATS))
